Compound activity from PubChem BioAssay.
In the library only some 4% were active in any assay of this set; here they are far more common.
Peg3 promoter: Peg3 promoter-driven luciferase inhibitors, primary screen, cell-based, HeLa, luciferase luminescence; 360,000 compounds, 1.7% hits; HeLa PEG-Prom luciferase reporter, overnight; inhibition, % at 20 µM;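 active = inhibition of at least 50% at 20 µM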
CF NFkB inh: inhibitors of PAF-induced NF-kB signaling, primary screen, cell-based, GFP fluorescence, uHTS; 360,000 compounds, 0.86% hits; inhibition, % at 5 µM; KKLEB NF-kB-GFP reporter, GFP fluorescence overnight;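 active = at least 50% inhibition at 5 µM, scaled per plate between neutral and stimulator controls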;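 note: PAF is a Pseudomonas aeruginosa culture filtrate used as stimulus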
TROY NFkB inh: inhibitors of TROY-driven NF-kB signaling, primary screen, Q293 LMP1-TROYcd cells, NF-kB luciferase, uHTS. Q293 LMP1-TROYcd NF-kB luciferase reporter, 4 h. 360,000 compounds, 0.98% hits. inhibition, % at 10 µM. AID 1347056, 2019;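 active = compounds whose plate-normalised and pattern-corrected inhibition of the luciferase reporter signal at the single screening dose is 50% or more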
HIF-2a inh: HIF-2a reporter inhibitors, primary screen, luminescence, 786-0 RCC cells; 786-0 RCC cells HIF-2a reporter, luciferase luminescence, overnight; inhibition, % at 18.8 µM; 360,000 compounds, 0.72% hits; AID 624352, 2012;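 active = inhibition of the luminescence signal of 40% or more relative to plate controls, in a single-dose primary screen at 18.75 µM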
TWEAK Fn14 block: inhibitors of TWEAK-Fn14 signaling, primary screen, luciferase reporter cells, uHTS; TWEAK-stimulated Fn14 reporter cells, luciferase luminescence, 8 h; 360,000 compounds, 2% hits; AID 1159606, 2016; inhibition, % at 10 µM; in the data active = inhibition above about 50%
KKLEB tox: cytotoxicity in KKLEB CF airway cells, primary screen, cytotoxicity control for CF NF-kB inhibitor project, cell-based, uHTS, fluorescence assay plates. KKLEB CF airway cells viability, ATPlite luminescence, overnight; active compounds read low; cells stimulated with P. aeruginosa culture filtrate. activity change (cytotoxicity), % at 5 µM. 360,000 compounds, 0.36% hits;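 active = corrected activity change at or below -50% at 5 µM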
Each line names hits and unclear results; the compound was inactive in the other large screens; ! = not active in a repeat.

CC(C)(C)c1ccc(-n2nc(C#N)c(Cl)cc2=O)cc1	Peg3 promoter 103.8, CF NFkB inh 90.6, TROY NFkB inh 89.4, HIF-2a inh 92.2, TWEAK Fn14 block 104.7, KKLEB tox -101.4
CCc1ccc(/C=C2\SC(=S)N(CCC(=O)N3CCN(C)CC3)C2=O)cc1	none
CC(C)C(=O)NC(c1ccc([N+](=O)[O-])cc1)c1c(O)ccc2ccccc12 (configuration not stated)	Peg3 promoter 52
COc1ccc2c(c1)CCCN2C(N)=O	TWEAK Fn14 block 58
O=C(N/N=C/c1ccc(N2CCOCC2)cc1)c1ccccc1OCCOc1ccccc1	Peg3 promoter 62
CCCC(=O)NC(c1ccco1)c1cc(Cl)c2cccnc2c1O (configuration not stated)	Peg3 promoter 69
C=CC(=O)Nc1cccc(Nc2nc(N[C@H]3CC[C@H](N(C)C)CC3)nc3c2ncn3C(C)C)c1	Peg3 promoter 101.7, CF NFkB inh 84.6, TROY NFkB inh 76.8, HIF-2a inh 71.5, TWEAK Fn14 block 99.0, KKLEB tox -70.0
CC(=O)Nc1ccc(SC[C@H](Cc2ccccc2)N2CC[C@@H](C(C)(C)C)CCC2=O)cc1	none
COc1ccccc1-c1cc(C(F)(F)F)nc(S(=O)(=O)CCCC(=O)Nc2cccnc2Cl)n1	Peg3 promoter 111, CF NFkB inh 72, TROY NFkB inh 62, TWEAK Fn14 block 82, KKLEB tox -55
CCCCN1C=CC(=C2N=c3cccc([N+](=O)[O-])c3=N2)C=C1	none
COc1ccc(C(=O)N/C(=C\c2ccccc2)C(=O)Nc2ccc(C(=O)NCC(=O)O)cc2)cc1	none
CCOc1ccc(N(CC(=O)NC2CC3CCC2C3)S(=O)(=O)c2ccccc2)cc1 (configuration not stated)	TWEAK Fn14 block 56
COc1ccc(Cl)cc1-c1cc(C(=O)NCc2cc(C(F)(F)F)cc(C(F)(F)F)c2)[nH]n1	none
CCC(CC)C(=O)Nc1nnc(S(=O)(=O)Nc2ccccc2C)s1	none
COc1ccc(NS(=O)CCCc2ccccc2)cc1 (configuration not stated)	TWEAK Fn14 block 54
COc1oc(C(=O)NC2CCCCC2)c(-c2ccc(Cl)cc2)c1S(=O)(=O)c1ccccc1	none
CCCn1c(=O)c(C(=O)Nc2ccccc2N)c(O)c2ccccc21	none
Cc1ccc(C(=O)Nc2ncc(Cc3ccc(F)cc3)s2)o1	none
CCCC(=O)Nc1nc(C)c(-c2csc(Nc3ccc(Cl)cc3)n2)s1	none
Cc1ccc(C)n1-n1c(C)nc2sc(-c3ccccc3)cc2c1=O	TWEAK Fn14 block 69.1
O=c1c2ccccc2cnn1-c1ccc2ccccc2c1	TWEAK Fn14 block 55
O=C1c2cccc3cccc(c23)C(=O)N1CCN1CCN(CC(O)COc2ccc3ccccc3c2)CC1 (configuration not stated)	Peg3 promoter 79
COc1ccc(C)cc1NC(=O)N1CCCc2ccccc21	TROY NFkB inh 70, TWEAK Fn14 block 55
O=C(Cc1ccccc1)Nc1ccc(NC(=O)c2ccco2)nc1	none
COc1ccc(Cc2c(-c3ccc(F)cc3)nc3cc(C)c(Br)c(C)n23)c(C)c1	none (no result: Peg3 promoter, CF NFkB inh, KKLEB tox)
CN(C)CCCN=c1cc(-c2ccccc2)oc2ccc(Cl)cc12	Peg3 promoter 99.7
Clc1ccc(CN2CCN(c3ncccn3)CC2)cc1	none
O=C1CN(S(=O)(=O)c2cccc(C(=O)O)c2)c2ccccc2N1	none
CC(C)Nc1ncnc2c1cnn2-c1ccc(Cl)cc1	TROY NFkB inh 64, TWEAK Fn14 block 74
CC1CCC(NC(=O)CCCn2sc3ccccc3c2=O)CC1 (configuration not stated)	none
Cc1c(C(=O)OCCOc2ccccc2)[nH]c2c1C(=O)CCC2	TROY NFkB inh 66.1, TWEAK Fn14 block 82.0
COc1ccc(-c2[nH]c(-c3ccc(C(=O)O)cc3)nc2-c2ccccc2)cc1	none
Cc1cc(C(=O)c2ccc(Cl)cc2)c(NC(=O)CCl)s1	Peg3 promoter 89
CC(CCC(=O)O)C1CCC2C3CC(O)C4CC(O)CC[C@]4(C)C3CCC12C (some centres not stated)	none
CC(C)(C)c1ccc(C(=O)NCCOc2ccccc2)cc1	TROY NFkB inh 79, TWEAK Fn14 block 89
N#CC1=C(N)NC(SCc2ccc(Br)cc2)=C(C#N)C12CCCCC2	TROY NFkB inh 54
O=C(C1CCCN(S(=O)(=O)c2cccc3nsnc23)C1)N1CC=C(c2ccccc2)CC1 (configuration not stated)	TWEAK Fn14 block 51
CN(C)CCNC(=O)c1coc(=O)c(Br)c1	none
CC(C)Nc1ncnc2c1ncn2[C@H]1CN(Cc2ccc(-c3ccccc3)cc2)C[C@@H](CO)O1	none
COc1ccccc1NS(=O)(=O)c1ccc2ccccc2c1	none
Cc1cc(O)c(C=O)c2c1C(=O)Oc1c(CO)c(O)c3c(c1O2)C(O)OC3=O (configuration not stated)	TWEAK Fn14 block 56
O=C1NC(=S)N/C1=C/c1ccc2c(c1)OCO2	Peg3 promoter 72, CF NFkB inh 78, TWEAK Fn14 block 54
COc1ccc(-c2oc(NC(=O)CCl)c(C#N)c2-c2ccc(OC)cc2)cc1	Peg3 promoter 102.4
N/C(=N\OC(=O)c1ccccc1Cl)c1ccccc1	none
CSc1ccc(OC2(C)CCN(Cc3ccc(OC(C)C)cc3)C2)cc1 (configuration not stated)	none
Cc1ccccc1Cn1ccc(NC(=O)c2cnn3c(C(F)(F)F)cc(-c4ccco4)nc23)n1	Peg3 promoter 51
CSc1ccc(CNC(=O)C2(C)CCN2C(C)C)cc1 (configuration not stated)	none
CC1(C(=O)NS(=O)(=O)C2CC2)CCN(C(=O)c2ccccc2OC(F)(F)F)C1 (configuration not stated)	none
Cc1ccc(S(=O)(=O)N2[C@@H](c3ccc(Br)cc3)C(C(=O)O)=CC[C@H]2c2ccc(Cl)c(Cl)c2)cc1	TROY NFkB inh 62
CN(C)CCC1(C2=CCCC2)CC/C(=C/c2ccc(Cl)cc2)C1=O (configuration not stated)	Peg3 promoter 95.3
COc1ccc(S(=O)(=O)Nc2ccccc2C(F)(F)F)cc1	none
CC12CCC(=O)C=C1CCC1C3CC(O)C(O)(C(=O)CO)C3(C)CC(O)C12F (configuration not stated)	CF NFkB inh 78.4
N/C(=N\OC(=O)c1ccc(Cl)cc1)c1ccn[nH]1	TWEAK Fn14 block 51
Cc1ccc(S(=O)(=O)NC(=O)C2(C)CCN2C(=O)Cc2ccc(Cl)cc2Cl)cc1 (configuration not stated)	none
Cc1ccc(NC(=O)CSc2nn(-c3ccc(Cl)cc3)c(=S)s2)cc1S(=O)(=O)N(C)C	TROY NFkB inh 52, TWEAK Fn14 block 64
CC1CCN(S(=O)(=O)c2cnc[nH]2)CC1	none
CCCc1nnc(NC(=O)CS(=O)(=O)c2ccc(C)cc2)s1	none
CCC(Sc1nc2n[nH]c(C)c2c(=N)n1-c1cccc(Cl)c1)C(=O)NCCOC (configuration not stated)	none
CC(C)C[C@H]1CN=C(Nc2ccccc2)N1CC1CCC(C(C)(C)C)CC1 (some centres not stated)	Peg3 promoter 103
CN(C)CCCN1c2ccccc2Sc2ccc(Cl)cc21	Peg3 promoter 75.4!
Cc1ccc(NC(=O)CN(C)C(=O)CSc2nccn2C)cc1	none
CCOc1cc(/C=C2\C(=O)ON=C2c2ccccc2)cc(Br)c1O	HIF-2a inh 78.7
